According to PubChem BioAssay (Tox21):
Records with an inconclusive call do not appear. Active and inactive are the calls of the source. Unless noted, the call rests on the fitted dose curve; in most records, active means well fitted curve in the direction sought with a large enough effect in the repeat runs; inconclusive means weak or mixed curves; inactive means no such curve, though single readings can be large; an effect the other way counts as inactive or inconclusive.

Columns and labels:
[1] = A CellTox Green Cytotoxicity Assay to monitor cytotoxicity in HepG2 cells - 0 hour (AID 1224882); further: nearly all actives have a fitted effect of over 35% in size
In short: (§1)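 HepG2, 600 cells/well premixed w/ CellTox Green; 5 h settle, 37 C/5% CO2; pintool cpd add (DMSO); 37 C, 40 h; fluorescence read at 0, 8, 16, 24, 32, 40 h.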

[2] = A CellTox Green Cytotoxicity Assay to monitor cytotoxicity in HepG2 cells - 32 hour (AID 1224883); further: nearly all actives have a fitted effect of over 50% in size
In short: as §1

[3] = A CellTox Green Cytotoxicity Assay to monitor cytotoxicity in HEK293 cells - 8 hour (AID 1224884); further: nearly all actives have a fitted effect of over 35% in size
In short: (§2)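 Read-out: fluorescence of a cell-impermeant cyanine dye staining DNA of dead cells, proportional to cytotoxicity. HEK293, 600 cells/well with reagent, compound (23 nL DMSO) added after 5 h; reads at 0, 8, 16, 24, 32, 40 h.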

[4] = qHTS RealTime-Glo MT Cell Viability Assay in HEK293 cells - 24 hour (AID 1224886); further: nearly all actives have a fitted effect of over 50% in size; further: potency means the concentration at half of the fitted maximal effect
In short: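 Viability tracked continuously by luminescence as live cells reduce a prosubstrate for NanoLuc; HEK293 cells preincubated 5 h, compound-treated at 37 C, and read at 0, 8, 16, 24, 32 and 40 h.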

[5] = qHTS RealTime-Glo MT Cell Viability Assay in HEK293 cells - 8 hour (AID 1224887); further: nearly all actives have a fitted effect of over 50% in size; further: potency means the concentration at half of the fitted maximal effect
In short: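 Luminescence readout at each listed time point; HEK293, 600 cells/well, RealTime-Glo MT reagent added with cells; compounds pinned (23 nL in DMSO) after 5 h at 37 C; continuous culture at 37 C.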

[6] = A CellTox Green Cytotoxicity Assay to monitor cytotoxicity in HEK293 cells - 16 hour (AID 1224888); further: nearly all actives have a fitted effect of over 35% in size
In short: as §2

[7] = qHTS RealTime-Glo MT Cell Viability Assay in HepG2 cells - 0 hour (AID 1224889); further: nearly all actives have a fitted effect of over 50% in size; further: potency means the concentration at half of the fitted maximal effect
In short: (§3)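 Viability was tracked continuously by NanoLuc luminescence from prosubstrate reduced by living HepG2 cells, at successive time points over 40 h of compound exposure. Cells with reagent were preincubated 5 h at 37 °C before compound addition.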

[8] = A CellTox Green Cytotoxicity Assay to monitor cytotoxicity in HepG2 cells - 8 hour (AID 1224890); further: nearly all actives have a fitted effect of over 45% in size
In short: as §1

[9] = qHTS assay to identify small molecule antagonists of the estrogen receptor alpha (ER-alpha) signaling pathway using the BG1 cell line in the presence of 0.1 nM 17-beta-estradiol - cell viability counter screen (AID 1259241); further: nearly all actives have a fitted effect of over 40% in size
In short: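 Following 5 days in phenol red-free medium with charcoal-stripped serum, VM7Luc4E2 cells received test compounds alongside 0.1 nM 17beta-estradiol (final) at 37C for 22 hr. Live cells were then quantified via protease-substrate fluorescence.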

[10] = qHTS assay to identify small molecule antagonists of the androgen receptor (AR) signaling pathway using the MDA cell line in the presence of 0.5 nM R1881 - cell viability counter screen (AID 1259242); further: nearly all actives have a fitted effect of over 45% in size
In short: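 Live-cell protease fluorescence, CellTiter-Fluor, 30 min at 37C. Cells: MDA-kb2, 3,000/well, preincubated 5 hr. Compounds plus 0.5 nM R1881 final, 16 hr, 37C, 0% CO2.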

[11] = biological target: Androgen receptor (Homo sapiens) (UniProt P10275); experiment: qHTS assay to identify small molecule antagonists of the androgen receptor (AR) signaling pathway using the MDA cell line in the presence of 0.5 nM R1881 (AID 1259243)
Sequence of Androgen receptor (Homo sapiens) (P10275 whole entry, looked up): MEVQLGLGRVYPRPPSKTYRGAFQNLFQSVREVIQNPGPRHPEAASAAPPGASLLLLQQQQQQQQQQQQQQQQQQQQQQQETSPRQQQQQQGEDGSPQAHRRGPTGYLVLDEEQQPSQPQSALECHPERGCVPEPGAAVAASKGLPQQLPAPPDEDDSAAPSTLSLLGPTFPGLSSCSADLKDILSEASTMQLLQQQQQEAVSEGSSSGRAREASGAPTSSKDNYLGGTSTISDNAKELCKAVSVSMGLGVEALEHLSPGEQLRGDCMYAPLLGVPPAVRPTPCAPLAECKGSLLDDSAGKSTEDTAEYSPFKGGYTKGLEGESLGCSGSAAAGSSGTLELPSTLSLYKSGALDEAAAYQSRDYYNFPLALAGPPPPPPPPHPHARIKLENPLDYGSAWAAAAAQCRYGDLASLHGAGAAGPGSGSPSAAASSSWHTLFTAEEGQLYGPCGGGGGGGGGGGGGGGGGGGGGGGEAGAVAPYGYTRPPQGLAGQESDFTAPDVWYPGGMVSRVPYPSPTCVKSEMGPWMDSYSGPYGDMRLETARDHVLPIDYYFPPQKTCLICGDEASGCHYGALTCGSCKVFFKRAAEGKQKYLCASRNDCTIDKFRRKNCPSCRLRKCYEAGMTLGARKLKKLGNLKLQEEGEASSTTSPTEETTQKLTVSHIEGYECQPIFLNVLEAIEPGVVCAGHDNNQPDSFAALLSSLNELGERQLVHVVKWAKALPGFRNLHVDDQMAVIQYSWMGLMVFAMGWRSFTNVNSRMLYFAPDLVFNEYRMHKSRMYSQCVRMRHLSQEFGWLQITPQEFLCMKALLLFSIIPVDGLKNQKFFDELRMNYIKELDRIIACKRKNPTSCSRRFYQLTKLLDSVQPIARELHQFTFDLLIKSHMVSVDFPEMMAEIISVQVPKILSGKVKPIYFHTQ
In short: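 MDA-kb2, MMTV-luc (AR/GR elements); 3,000 cells/well; cpd + 0.5 nM R1881 final; 16 hr 37C, 0% CO2; ONE-Glo 30 min RT; luminescence.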

[12] = qHTS assay to identify small molecule HDAC inhibitors (AID 1259364); further: potency means the concentration at half of the fitted maximal effect;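 further: wild-type HCT-116 cells with endogenous class I/II HDAC activity; nearly all actives have a fitted effect of over 45% in size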
In short: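 HCT-116 (wild type), 1,500 cells/well, overnight; compound 2 hr 37C 5% CO2; HDAC-Glo I/II reagent 30 min RT; luminescence readout.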

[13] = qHTS assay to identify small molecule HDAC inhibitors - cell viability counter screen (AID 1259365)
In short: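 HCT-116 wild-type, overnight attachment; 2hr drug exposure, 37C; CellTiter-Glo luminescent ATP readout after 30min RT.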

[14] = qHTS assay to identify small molecule antagonists of the sonic hedgehog signaling (Shh) pathway - cell viability counter screen (AID 1259367); further: nearly all actives have a fitted effect of over 55% in size
In short: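 CellTiter-Fluor signal in conditioned medium-stimulated 3T3 Gli1-Luc cells, 23 hr compound exposure, 37C.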

[15] = qHTS assay to identify small molecule agonists of the sonic hedgehog signaling (Shh) pathway (AID 1259368; calls by dose curve;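 further: NIH/3T3-derived 3T3Gli1-Luc cells carrying a stable Gli1-driven firefly luciferase reporter; series mostly up to about 92 µM; nearly all actives have a fitted effect of over 15% in size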)
In short: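 Read-out: firefly luciferase luminescence from a Gli1 response element reporter stably integrated in NIH/3T3-derived 3T3Gli1-Luc cells, measured 30 min at room temperature after reagent addition. Compound exposure lasted 24 hr at 37 C, 5% CO2.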

[16] = qHTS assay to identify small molecule antagonists of the sonic hedgehog signaling (Shh) pathway (AID 1259369; calls by dose curve; further: nearly all actives have a fitted effect of over 45% in size; further: potency means the concentration at half of the fitted maximal effect)
In short: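 Luminescence readout: firefly Luc under Gli1 response element in 3T3Gli1-Luc cells (NIH/3T3 clone). Antagonist mode, stimulation by conditioned medium; compound exposure 24hr at 37 C, 5% CO2.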

[17] = qHTS assay to identify small molecule phospholipidosis (PLD) inducers (AID 1259344; active means well fitted curve in the direction sought with a large enough effect; an effect the other way counts as inactive or inconclusive)
In short: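 Accumulated phospholipid, stained red by LipidTOX during 24 h compound treatment of HepG2 cells at 37 C, is quantified from images as pit number and intensity, normalised per cell using Hoechst-stained nuclei.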

[18] = qHTS assay to identify small molecule agonists of the sonic hedgehog signaling (Shh) pathway - cell viability counter screen (AID 1259366); further: nearly all actives have a fitted effect of over 50% in size
In short: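 Compounds in DMSO were pin-transferred onto 3T3 Gli1-Luc cells that had settled 4hr; plates then stood 24hr at 37C and 5% CO2. One hour before the end, CellTiter-Fluor was added and fluorescence recorded.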

[19] = qHTS RealTime-Glo MT Cell Viability Assay in HepG2 cells - 16 hour (AID 1224885); further: nearly all actives have a fitted effect of over 50% in size
In short: as §3

[20] = biological target: Estrogen receptor (Homo sapiens) (UniProt P03372); experiment: qHTS assay to identify small molecule antagonists of the estrogen receptor alpha (ER-alpha) signaling pathway using the BG1 cell line in the presence of 0.1 nM 17-beta-estradiol (AID 1259244); further: nearly all actives have a fitted effect of over 50% in size
Sequence of Estrogen receptor (Homo sapiens) (P03372 whole entry, looked up): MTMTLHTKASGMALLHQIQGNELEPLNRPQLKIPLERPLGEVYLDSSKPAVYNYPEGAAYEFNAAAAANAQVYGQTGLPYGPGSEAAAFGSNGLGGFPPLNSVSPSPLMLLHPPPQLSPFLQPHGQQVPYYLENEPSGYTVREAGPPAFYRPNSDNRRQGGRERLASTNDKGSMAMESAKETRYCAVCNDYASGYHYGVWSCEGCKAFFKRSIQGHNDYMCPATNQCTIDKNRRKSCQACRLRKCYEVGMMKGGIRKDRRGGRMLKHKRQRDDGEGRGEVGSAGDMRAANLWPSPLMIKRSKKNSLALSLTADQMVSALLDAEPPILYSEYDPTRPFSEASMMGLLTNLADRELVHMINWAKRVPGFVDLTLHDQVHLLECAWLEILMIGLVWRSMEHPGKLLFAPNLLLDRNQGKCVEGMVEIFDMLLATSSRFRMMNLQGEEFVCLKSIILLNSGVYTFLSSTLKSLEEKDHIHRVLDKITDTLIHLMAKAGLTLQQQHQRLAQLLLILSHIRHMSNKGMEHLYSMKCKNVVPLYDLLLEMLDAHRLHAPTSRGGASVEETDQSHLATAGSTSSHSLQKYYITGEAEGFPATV
In short: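 Luminescence after ONE-Glo (30 min, room temperature) measured ERE-luciferase activity in VM7Luc4E2 cells treated 22 h with compound and 0.1 nM final 17beta-estradiol as stimulator.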

Measured: Potency

CCN(Cc1ccccc1)c1ccccc1
active: [4] 21.6 µM | [11] 53.8 µM | [16] 48 µM
not listed: [17] | [18] | [19] | [20]
inactive: all other assays above

O=C(O)CNC(=O)c1ccccc1
not listed: [11] | [19] | [20]
inactive: all other assays above

CCCC(=O)O[C@]1(C(=O)CC)CC[C@H]2[C@@H]3CCC4=CC(=O)CC[C@]4(C)[C@H]3[C@@H](O)C[C@@]21C
active: [7] 1.69 µM
not listed: [4] | [11] | [16] | [17] | [18]
inactive: all other assays above

CC(CC=O)CC(C)(C)C (stereo not drawn)
not listed: [11] | [17] | [19]
inactive: all other assays above

NC(CCC(=O)O)C(=O)O (stereo not drawn)
not listed: [11] | [17] | [18] | [19]
inactive: all other assays above

CC(C)COC(=O)c1ccc(N)cc1
not listed: [11] | [12] | [16] | [19]
inactive: all other assays above

CCC(=O)OCc1ccccc1
not listed: [7] | [11] | [17] | [20]
inactive: all other assays above

O=C1c2ccccc2C(=O)c2cc(O)ccc21
active: [5] 55 µM | [12] 7.7 µM
not listed: [4] | [11] | [17] | [18] | [20]
inactive: all other assays above
